tested on: VDR:RXRa (NR concentration 270 nM, RXRa partner concentration 90 nM); assay: PBM binding z-score (relative to random genomic background probes); higher = stronger binding; sequences stand for … in GC…GCGATTGACAGCGTAGAATGAAGG
Protocol: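 Protein-binding microarray (Agilent 4x180K custom design, double-stranded 60-nt probes: 5' GC cap, 34-nt variable region, 24-nt constant primer region; full probe sequence given). Purified or IVT nuclear receptor:RXRα heterodimers (3:1 NR:RXRα, mostly 270:90 nM) or homodimers were incubated for 1 h in PBS with 2% milk and no ligand, then detected with Alexa488 antibodies. Fluorescence from o1-orientation probes (~5 replicates averaged) was converted to z-scores against 500 random hg19 background probes. Variable regions are seed direct-repeat (DR0–DR5) sites, all their single-nucleotide variants and half-site ablations.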

Sequence	PBM binding z-score
CCAAACAGGTGAGAAGGTAACTCAGCCTCGATTA	-0.0119
TGATATAGGTAAAAGGTGAAAGTCGGTGTGGTAA	1.33
ATCGAAAGGTCGACGAGGTGAATATACACCGTTT	6.16
GGAACGAGGGAAAGTTGATAGCAGAGTTTGATGG	-0.524
GGAACTAGGGCAAGTTGATAGCAGAGTTTGATGG	-0.183
CCGCCTGGGGCAGAAAGGTTACCATACCATCCGG	0.57
CCTGATAGGTCAATGGTCAGCTAAAGCAGCTCGC	1.99
TCTAGCAGGCCAGAGTGTCACTCAAGAGGTACGG	-0.00537
ATCTCTAGGTAACAAGTTCAGTTAAAGAGAGGAC	2.23
TCTCGGAGGACACGATAGGTCAGAGCTCGACATC	0.769
CCTGACGGGTCACTGACAGGTTATAGCATTTGGA	2.94
CGTCCAAGGTCAGAGAGGTCAGTGCATGCCGAGT	7.42
CGAACTAGGTCAGAACAGGATAGTGAAGGATGAT	0.322
GCTAACGGGTCAAAGGTTATAGCATGAATAGAAT	4.9
GCTCGGAGGACAAGGTCAGACCTTTGTCCGTAGA	1.97
CGAACCAGGTCATTGACAGGACAGTGAATAGTAA	2.85
CAAACTAGGTCTCAGAGGTCAAAGTCCGTGCGTA	5.82
CAAACTAGGTCAAAGGTAAAAGTCGAGCCAACCA	2.98
ATATGTAGGTTACATCCGGGTTATTCAGGCTATG	1.68
ACTGACGGGTCAACGAGGTTATAGCACGCGTATA	7.41

Sequence	PBM binding z-score
CCTTACGGGTCACGAAGTTATAGCACGACGAGCG	3.91
AGTCAAAGTTCACTAGGTAACGTTAGATTCAGCT	4.07
ATCTCTAGGTAAAGTTCTGTGAAAGATCGATAGA	0.335
CCTTACGGGTCACTCCAGGTTATAGCTTCGGAGT	3.95
TCTATTAATTGAAGGGCAACCGACGAGTCCGTTT	1.05
TATACAGGGTCAAAGCCCAGAGTACGAATGTCGA	4.41
ATCTCTAGGTAAAGATTGTTCAGTGAATGCAAAT	0.327
CCAGTCAGGTGAGAAGGTAACTCAGCCTCGATTA	-0.296
CCTACTGGGCCTTTCAGAGGTCATTGATCATATG	3.36
CTCGAAAGGTCGGTTGACGTGAGTATACGGATAA	1.02
GCTTGTAGATCAAGGTCAAGAAAGACTAAGCTAA	2.67
CCGAGTAAGTTATGGGGCATTCAGGCAACGGTGA	-0.346
TCGACTAGGTTAGTCGGGGCATTCAGCCAACATA	1.81
TCTTGTAGATCAACACGAGGTTAAGAAAGATCGA	0.895
GCTATTAGTTAAAAGGGCAACCGAATGATTCTCG	0.193
ATCTCTAGGTAAAAGTTGAGTGAATCCCGAGGAT	-0.00666
CGAACTAGTTCATTGACAGGACAGTGAATAGTAA	1.26
AGAATGAGGTTACCAAAGATCCGGGAAACGCTTG	1.16
GAAACAGGGTCAAGGCCAGAGTACGCGTATTGAT	4.6
TAGCCTAGGTCATTCAGCGGCCAGTATAGAAAGC	2.62
